High-throughput results: PubChem, several laboratories
S1P3 antag-1 – blocks the human S1P3 receptor. AID 485. Q99500. inhibition, % at 4.98 µM. CHO S1P3 NFAT-BLA reporter, FRET fluorescence, antagonist mode. 0.27% of 170,000 active;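 active means inhibition above the plate cutoff, the mean inhibition of test wells on that plate plus 3 SD, cut at about 28% in these data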;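 further: cells challenged with S1P at its EC80 of 0.8 µM; blue over green emission ratio from cleaved BLA substrate after 4 h stimulation; 0% = S1P-stimulated wells and 100% = unstimulated DMSO-only wells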
Target sequence (Q99500 whole entry, looked up): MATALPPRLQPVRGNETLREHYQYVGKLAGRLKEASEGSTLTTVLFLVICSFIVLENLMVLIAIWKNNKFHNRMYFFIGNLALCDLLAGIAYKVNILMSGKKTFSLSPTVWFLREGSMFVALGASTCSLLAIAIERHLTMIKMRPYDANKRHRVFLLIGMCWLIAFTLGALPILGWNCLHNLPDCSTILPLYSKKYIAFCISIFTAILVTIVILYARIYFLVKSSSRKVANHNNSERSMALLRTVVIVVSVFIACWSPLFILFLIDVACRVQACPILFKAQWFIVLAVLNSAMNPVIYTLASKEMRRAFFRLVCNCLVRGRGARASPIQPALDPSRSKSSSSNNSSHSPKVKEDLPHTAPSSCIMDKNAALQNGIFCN
p97 ATPase inh – inhibitors of human p97 ATPase | P55072 | recombinant p97 ATPase, Kinase-Glo ATP luminescence, 3 h | inhibition, % at 8 µM | 0.42% of 220,000 active; in the data active means inhibition above about 15%;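 further: 0% = DMSO vehicle and 100% = wells lacking enzyme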
S1P4 agonist – agonists of human S1P4 receptor; O95977; S1P4-expressing cell line, agonist reporter assay; activation, % at 4.98 µM; 0.35% of 220,000 active; AID 1509; in the data active means activation above about 11%;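 further: 0% = DMSO vehicle and 100% = reference agonist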
DTT redox prof – compounds producing H2O2 with reducing agent – biochemical, NIH compound library profiling, artefact control for MLSCN library redox annotation, primary screen. AID 878. DTT-dependent redox cycling H2O2, phenol red/HRP absorbance; 100% = 100 µM peroxide control, 0% = buffer. activation, % at 10 µM. 0.03% of 200,000 active;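 active means activation of at least 50% relative to the plate's high and low controls in the primary single-dose screen; inactive means activation below 50%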;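 further: compound incubated with DTT at 0.8 mM final as the reducing agent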
S1P4 antagonist – human S1P4 receptor antagonism; S1P4-expressing cells, antagonist mode, reporter read-out; 0.26% of 220,000 active; O95977; inhibition, % at 4.98 µM; in the data active means inhibition above about 29%;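 further: 0% = wells stimulated with agonist and 100% = vehicle wells without agonist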
Arbovirus anti – antivirals against arbovirus infection. inhibition, % at 10 µM. arbovirus infection cell-based antiviral screen. 0.37% of 200,000 active; in the data active means inhibition above about 30%
S1P3 antag-2 – confirmation of human S1P3 receptor antagonists. shares compounds with S1P3 antag-1. CHO S1P3 NFAT-BLA reporter, FRET, antagonist mode. inhibition, % at 4.98 µM. 30% of 240 active;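 active means inhibition above the hit threshold that was computed for the earlier primary screen, cut at about 30% in these data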;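 further: 0% = S1P-stimulated wells and 100% = unstimulated DMSO-only wells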
* hit, by the source's call; nt = no result given. In the library only some 1.6% were active in any assay of this set; here they are far more common.

SMILES | S1P3 antag-1 | p97 ATPase inh | S1P4 agonist | DTT redox prof | S1P4 antagonist | Arbovirus anti | S1P3 antag-2
COc1cccc(CNC(=O)CCCCCn2c(=S)[nH]c3ccc(N4CCOCC4)cc3c2=O)c1 | 63.9* | 3.0 | 1.3 | 0.0 | -16.0 | -15.7 | -13.1
O=C(O)CC(CC(=O)Nc1ccc(F)c(Cl)c1)c1ccc(Cl)cc1Cl (stereo unspecified) | 59.1* | 1.2 | -0.1 | nt | -14.2 | nt | -6.6
CCC(CC)c1nnc(NC(=O)Oc2ccccc2)s1 | nt | -3.3 | -1.5 | 0.7 | 4.1 | 16.1 | nt
O=C(NC(=S)Nc1cccc(Cl)c1N1CCCC1)c1ccc(-c2cccc([N+](=O)[O-])c2)o1 | nt | 3.8 | -1.6 | 0.1 | -17.8 | -12.0 | nt
Cc1cc(C)nc(NC(=O)CSc2ncccn2)n1 | 4.5 | 1.5 | 0.6 | 1.0 | -21.7 | 19.1 | nt
CCN1/C(=C/c2ccc3cc(C)ccc3[n+]2CC)Sc2ccccc21 | 32.6* | -3.6 | -1.8 | 0.6 | -34.1 | -35.7 | 33.6*
O=C(c1cnc2ccc3ccccc3c2c1)c1cc(F)ccc1O | 31.9* | -0.3 | 1.0 | nt | -6.7 | nt | -2.9
N#C/C(=C/c1ccc(F)cc1)c1nnc(NC(=O)c2ccccc2)s1 | -16.9 | 2.1 | 1.0 | nt | -9.4 | nt | nt
CN(Cc1ccccc1)CC(O)COc1ccc(CNCCc2cccnc2)cc1 (stereo unspecified) | 30.8* | 1.0 | -0.7 | 0.4 | -8.5 | -12.7 | -13.8
COc1ccc(C(CC(=O)c2ccc(C)cc2)Nc2ccc([N+](=O)[O-])cc2)cc1 (stereo unspecified) | 43.9* | 7.6 | -0.3 | 2.8 | 6.8 | 8.7 | 79.4*
Cc1ccc(NC(=O)N2CCN(c3ncccc3C(F)(F)F)CC2)cc1 | 7.0 | -1.4 | 0.8 | nt | 15.1 | nt | nt
O=C(Cc1cccc2ccccc12)Nc1ccc(OC(F)F)c(Cl)c1 | 5.7 | 2.0 | -0.1 | 0.7 | 8.6 | -0.4 | nt
CCC(C)NC(=O)Cc1c(OC)ccc2cc(Br)ccc12 (stereo unspecified) | 32.7* | -0.6 | 2.1 | 0.3 | -8.4 | 1.8 | -0.9
Cc1cc(C)c(C)c(S(=O)(=O)N2CCN(C(=O)CCC(=O)N3CCOCC3)CC2)c1C | 31.1* | -3.9 | -0.5 | nt | -4.4 | nt | -9.7
CN(C)CCCN1C(=O)c2cccc3c([N+](=O)[O-])ccc(c23)C1=O | 33.1* | 5.8 | 3.5 | -0.5 | 91.7* | -37.7 | -0.3
C#CCOc1ccc(/C=N/NC(=O)c2cccnc2)cc1OCC | -1.1 | 2.8 | 0.2 | -1.2 | -13.3 | 11.3 | nt
COc1ccc(CCn2nnnc2C(c2ccc(C)cc2)N2CCN(C)CC2)cc1OC (stereo unspecified) | -33.0 | -2.2 | 0.6 | -3.4 | 14.8 | 11.5 | nt
Fc1ccc(Cn2c(-c3cscn3)nc3ccccc32)c(Cl)c1 | nt | 1.3 | 0.7 | 0.0 | 15.3 | -1.2 | nt
Clc1ccc2oc3c(Cl)ncnc3c2c1 | 0.1 | 6.1 | 0.8 | 0.0 | -8.2 | 3.9 | nt
COc1ccc(OC)c(NC(=O)C(=O)NNC(=O)COc2ccc(Br)cc2C)c1 | -26.6 | -6.0 | -0.4 | -1.4 | -3.4 | -4.7 | nt
C/C(CC(=O)Nc1ccc2c(c1)OCCO2)=N\NC(=O)c1ccccn1 | -10.1 | 7.6 | 1.1 | -0.6 | -24.5 | 19.9 | nt
O=C(c1cc2ccccc2o1)N1CCN(S(=O)(=O)/C=C/c2ccccc2)CC1 | 1.9 | 2.7 | 1.4 | -0.1 | -32.6 | 4.4 | nt
CN1CCN(S(=O)(=O)c2ccc(NC(=S)NC(=O)C(C)(C)C)cc2)CC1 | -10.7 | 6.7 | -2.9 | -0.7 | 7.0 | 5.4 | nt
O=C(/C=C/c1ccco1)Nc1ccc(C(=O)N2CCOCC2)cc1 | -5.8 | 0.8 | -0.2 | -0.2 | -8.0 | 0.7 | nt
O=C(Nc1ccc(OC(F)F)c(Cl)c1)C(c1ccccc1)c1ccccc1 | 50.5* | -3.9 | -1.6 | 0.1 | 5.9 | 10.3 | 59.3*
CC1=[N+](C)c2c(ccc3cccnc23)C1(C)C | 29.1* | 4.3 | 0.4 | 0.2 | -38.6 | -11.8 | 14.7
COc1ccc(-c2noc(-c3cccnc3)n2)cc1OC | -12.0 | -3.6 | 1.3 | -0.6 | -22.0 | 5.8 | nt
CCCn1c(C)cc(/C=C(\C#N)C(=O)OCC(=O)Nc2ccc(OC)c(Cl)c2)c1C | 92.1* | -2.0 | 3.0 | -0.4 | -13.8 | -3.5 | -15.6
CCCc1cc(=O)[nH]c(SCC(=O)c2cc(C)n(CC(F)(F)F)c2C)n1 | -10.1 | -0.1 | 0.2 | 0.2 | 0.4 | 10.1 | nt
